# In PubChem BioAssay (NCI):
# This is part of a sample that, as a whole, favours compounds with a hit. Of some 79,000 tested, about 15% had one in any assay. Unmarked numbers belong to inactive results. The source made the active and inactive calls. Cut-off read from the data, not from the text of the source: active = growth inhibition above about 70%; inactive = the rest.
# Assay: NCI Yeast Anticancer Drug Screen. Data for the rad14 strain (AID 159);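 note: 0% = growth of vehicle-treated control cultures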
# Settings: S. cerevisiae rad14 strain growth inhibition, hits give high values
# Protocol: Growth inhibition of yeast strains with defined genetic alterations is measured as a screen for potential anti-cancer activity. Selected strains with alterations in DNA damage repair or cell cycle control were exposed to compounds and growth inhibition was measured relative to vehicle treated controls. The strain used in this assay is rad14
Compound,growth inhibition (at 1.2 µM) [%],growth inhibition (at 3.7 µM) [%],growth inhibition (at 11.0 µM) [%],growth inhibition (at 33.0 µM) [%],growth inhibition (at 100.0 µM)
Cc1cc(N=C2C=CC(=[N+](C)C)C=C2)c(N)cc1N,-20,-19,8,46,70% (active)
COc1cc(N)ccc1Nc1c2ccccc2nc2ccccc12,-43,-25,-5,13,66%
Oc1ccc(C=Nc2ccccc2O)cc1,17,16,20,25,38%
Cc1cc(Cl)ccc1NC(=O)/C(Cl)=C1/Sc2ccccc2NC1=O,1,4,5,4,2%
Clc1nc(C(Cl)Cl)nc2sc3c(c12)CCCC3,6,2,9,33,69%
N#C/C(=C/c1c(Cl)cccc1Cl)C(N)=O,-3,-15,-1,55,97% (active)
O=C1C=CC(=Nc2ccccc2)c2ccccc21,-1,1,12,38,58%
CCn1ncc(N=O)c1N,-2,4,15,32,41%
